Binding signal data for two sequences are collected here from US20200071711, “MODULAR CONSTRUCTION OF SYNTHETIC GENE CIRCUITS IN MAMMALIAN CELLS USING MATHEMATICAL MODELING OF CLOSED LOOP TRANSCRIPTIONAL REPRESSORS” (Tsinghua University, published 2020).

Experiment [1] deals with T1, TALER22 (synthetic, UniProt P14727 SEQ:1-806).
T1 chain: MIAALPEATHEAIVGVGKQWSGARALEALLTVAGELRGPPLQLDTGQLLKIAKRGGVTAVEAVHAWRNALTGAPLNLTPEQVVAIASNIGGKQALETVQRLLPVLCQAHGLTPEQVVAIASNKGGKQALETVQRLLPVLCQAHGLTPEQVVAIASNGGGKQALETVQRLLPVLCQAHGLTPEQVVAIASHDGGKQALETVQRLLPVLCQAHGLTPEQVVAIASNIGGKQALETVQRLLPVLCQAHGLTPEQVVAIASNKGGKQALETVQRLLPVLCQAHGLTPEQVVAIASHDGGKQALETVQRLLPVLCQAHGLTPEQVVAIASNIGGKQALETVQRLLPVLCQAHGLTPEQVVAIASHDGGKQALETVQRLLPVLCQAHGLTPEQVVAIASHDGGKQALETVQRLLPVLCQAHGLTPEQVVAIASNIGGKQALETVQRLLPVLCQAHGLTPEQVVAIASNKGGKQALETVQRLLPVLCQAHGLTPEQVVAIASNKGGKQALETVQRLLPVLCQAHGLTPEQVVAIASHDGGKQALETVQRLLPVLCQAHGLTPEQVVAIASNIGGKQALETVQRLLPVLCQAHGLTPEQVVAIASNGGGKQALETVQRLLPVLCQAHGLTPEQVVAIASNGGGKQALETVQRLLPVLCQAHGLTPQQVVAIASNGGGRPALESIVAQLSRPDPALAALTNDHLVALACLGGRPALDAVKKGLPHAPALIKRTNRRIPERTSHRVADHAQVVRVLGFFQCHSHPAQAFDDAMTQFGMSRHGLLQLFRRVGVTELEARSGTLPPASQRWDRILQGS
Kind of experiment: cell_activity; HEK293, two sites flanking CMVmini. Particulars: tags: EYFP-2A upstream, SV40 NLS; dsDNA, one strand shown.

In experiment [2] the target is T2, TALER23 (synthetic, UniProt P14727 SEQ:1-806).
T2 chain: T1 chain
Kind of experiment: cell_activity; HEK293, two sites flanking CMVmini. The note with it: tags: EYFP-2A upstream, SV40 NLS; dsDNA, one strand shown.

Take TAGTCAGCACCAGGCATTT: the binding signal in experiment [1] was 4.66 fold repression.

In experiment [2], TCCGGATGCTCCTCTTAAT returned a binding signal of 2.2 fold repression.
